# Laboratory results published in PubChem BioAssay (NCATS).
# Several values for one entry are separate records, joined by “and”; a condition that tells them apart may be missing. Equal values may be shown once. Results filed as inconclusive are left out. Entries that show only a call come without a potency. A number with no mark means an inactive call. Activity calls are given as the source filed them. The call rests on the fitted dose curve; in most records, active means well fitted cell-killing curve with a large enough effect; inconclusive means small, poorly fitted or top-dose-only effect, or effect the other way; inactive means no such curve, though single readings can be large or run the other way.
# Test: Viability qHTS for spleen associated tyrosine kinase inhibitor (SYKi) naive MV4-11 cells (AID 1963823); further: nearly all actives have a fitted effect of over 40% in size
# Settings: MV4-11 AML viability, CellTiter-Glo luminescence, 72 h; series mostly up to 45 µM
# Excerpt: Department of Medicine, Hematology/Oncology
# University Hospital Frankfurt, Germany.
# Trials have shown promising clinical activity of the selective SYK inhibitor entospletinib in patients with high expressing HOXA9/MEIS1 acute leukemias. As the development of resistance mechanisms is a common problem in the use of targeted drugs, we performed a chemical library screen to identify drug sensitivities in SYK inhibitor resistant AML cells. […] Glucocorticoids are potent immunosuppressants which work in part by inhibiting the transcription of cytokine genes.
# Described herein is a viability screen to look for activity in the SYK inhibitor naive cell line against four NCATS compound libraries (MIPE 5.0, NPC, NPACT, and Kinase) totaling 11372 compounds. Active hits were reacquired for confirmation and further secondary assay testing.
# SEQUENCE No. (e.g., 1, 2, 3, etc.); […] (e.g., Cells, Incubation, Reagent, etc.); VALUE; DESCRIPTION.
# 1; Media; 2uL; white, solid-bottom Corning assay plate.
# 2; Compounds; 23nL; Echo acoustic dispenser.
# 3; Cell; 5uL; 500 cells per well.
# 4: Incubation; 72hr; 37 C, 5% CO2, 95% humidity.
# 5; Reagent; 3uL; CellTiter-Glo reagent (Promega).
# 6; Incubation; 10min; room temperature.
# 7; Detection; Luminescence; ViewLux plate reader (PerkinElmer).
# NOTES (numbers refer to Sequence numbers above
# 1. Quantitative high-throughput screening (qHTS) of small molecule compounds was conducted on naive SYKi MV4-11 cell line.
# 2. Twenty-three nanoliter of small molecule compounds were added to each assay plates using the Echo acoustic dispenser (Beckman Coulter).
# 3. Cells were seeded into the assay plates at a final density of 500 cells in 5uL of media per well using the Multi-drop Combi dispenser.
# 4. Plates were covered with stainless steel gasketed lids and incubated for 72 hours at standard cell culture conditions.
# 5. Viability was assessed by adding 3uL of CellTiter-Glo detection reagent (Promega).
# 6. Plates were covered with gasket lids and incubated for 10 minutes at room temperature.
# 7. Luminescence was measured on a ViewLux plate reader (PerkinElmer).
# Potency means the concentration at half of the fitted maximal effect.
Structure (SMILES),Potency,viability (% of control)
c1ccc(CN(CC2=NCCN2)c2ccccc2)cc1,inactive,–
O=C(NCc1ccc(OC(F)(F)F)cc1)C1c2ccccc2C(=O)N1C1CCOCC1 (stereo not given),inactive,–
Cc1cc(C)c(CNC(=O)c2cc(-c3ccc(CN4CCOCC4)cc3)cc3c2cnn3C2CCCC2)c(=O)[nH]1,inactive,–
CN1CCN(c2ccc3nc(-c4cc(C(C)(C)C)c(OCCCC(=O)NCCCN=[N+]=[N-])c(C(C)(C)C)c4)[nH]c3c2)CC1,5.25 µM (active),–
OC[C@@H](O)[C@H](O)[C@H](O)[C@@H](O)CO,5.96 µM (active),–
c1coc(CNc2ncnc3nc[nH]c23)c1,inactive,–
CNCC(O)c1ccc(O)c(O)c1 (stereo not given),inactive,–
O=C(Nc1cc(C(F)(F)F)cc(C(F)(F)F)c1)c1cc(Cl)ccc1O,651 nM (active) and 934 nM (active),–
O=c1[nH]cnc2c1ncn2[C@@H]1O[C@H](CO)[C@@H](O)[C@H]1O,inactive,–
NC(=NCc1ccccc1)NC(=O)c1nc(Cl)c(N)nc1N,3.32 µM (active),–
OCCN1CCN(CCCN2c3ccccc3Sc3ccc(Cl)cc32)CC1,11.9 µM (active),–
O=P(O)(O)C(O)(Cn1ccnc1)P(=O)(O)O,–,79.2% [at 4.97 µM]
NCCCNCCSP(=O)(O)O,–,79.8% [at 9.25 µM]
OC1C=C2C3CN(Cc4cc5c(cc43)OCO5)C2CC1O (stereo not given),5.17 µM (active),–
C[C@@H]1C(=O)O[C@H]2CC34[C@H]5C[C@@H](C(C)(C)C)C36[C@H](OC(=O)[C@@H]6O)O[C@@]4(C(=O)O5)[C@]21O (stereo not given in full),inactive,–
O=C(/C=C/c1ccc(O)cc1)O[C@@H]1C[C@@](O)(C(=O)O)C[C@@H](O)[C@@H]1O,inactive,–
c1ccc2sc(SN3CCOCC3)nc2c1,inactive,–
CCCn1c(=O)c2[nH]c(-c3ccc(OCC(=O)O)cc3)nc2n(CCC)c1=O,inactive,–
C=CC1(C)CC2CCC3C(C)(C(=O)O)CCCC3(C)C2=CC1=O (stereo not given),inactive,–
COC1CCN(C(=O)c2cc(Cc3n[nH]c(=O)c4ccccc34)ccc2F)CC1,18.6 µM (active),–

Structure (SMILES),Potency,viability (% of control)
COc1ccc(CC2C(=O)NC(C)C(=O)N(C)C3Cc4ccc(cc4)Oc4cc(ccc4OC4OC(CO)C(O)C(O)C4O)CC(C(=O)NC(C)C(=O)NC(C)C(=O)N2C)N(C)C3=O)cc1 (stereo not given),0.0155 µM (active),–
Cn1nc(-c2ccc(C(F)(F)F)cc2)nc2c(=O)n(C)c(=O)nc1-2,3.66 µM (active),–
C[C@H]1O[C@@H](n2cc(F)c(=O)[nH]c2=O)[C@H](O)[C@@H]1O,3.76 µM (active) and 2.35 µM (active),–
COc1cc(O)c2c(c1)C1=C[C@H](O)[C@@H](O)C[C@]1(C)OC2=O,inactive,–
CC1=C(CC(=O)O)c2cc(F)ccc2/C1=C\c1ccc(S(C)=O)cc1 (stereo not given),inactive,–
CC(C)(C)CC(C)(C)c1ccc(OCCOCC[N+](C)(C)Cc2ccccc2)cc1,2.37 µM (active) and 1.16 µM (active),–
C[C@@H](CN1CCC(n2c(=O)[nH]c3cc(Cl)ccc32)CC1)NC(=O)c1ccc2ccccc2c1,20.6 µM (active),–
CC(NC(=O)c1ccccc1N)C(=O)O (stereo not given),inactive,–
CC(C)[C@H](O)C(=O)N[C@@H](C)C(=O)N[C@@H]1C(=O)N(C)CCc2ccccc21,inactive,–
O=C(c1ccc2nccnc2c1)N1CCCCC1,inactive,–
COC(=O)C[C@@H]1C(C(=O)O)=CO[C@@H](O[C@@H]2O[C@H](CO)[C@@H](O)[C@H](O)[C@H]2O)/C1=C\COC(=O)/C=C/c1ccc(O)c(OC)c1,inactive,–
CC(C)C[C@H](NC(=O)CNC(=O)OCc1ccccc1)C(=O)N[C@@H](Cc1ccccc1)C(=O)CCl,18.4 µM (active),–
C=C1CC[C@@H]2C(C)(C)CCC[C@@]2(C)[C@@H]1CC/C(=C/C(=O)OC)COC(C)=O,inactive,–
N#Cc1ccc2[nH]cc(CCCCN3CCN(c4ccc5oc(C(N)=O)cc5c4)CC3)c2c1,11.6 µM (active),–
COc1cc2c(cc1OC)CN(CCc1ccc(NC(=O)c3cc(OC)c(OC)cc3NC(=O)c3cnc4ccccc4c3)cc1)CC2,inactive,–
CC1(C)CCCC2(C)C(CO)C3CCC2C31 (stereo not given),inactive,–
C=C(C)C1CCC(C)C12CC(O)C1(C)OC1C2OC(=O)C(N)CCC(=O)O (stereo not given),inactive,–
CC(NCCc1ccc(O)cc1)C(O)c1ccc(O)cc1 (stereo not given),inactive,–
COc1ccc(-c2cnc3ccc(NCc4ccc(S(N)(=O)=O)cc4)nn23)cc1OC,0.92 µM (active),–
O=C(O)CCC(=O)OC[C@@H](NC(=O)C(Cl)Cl)[C@H](O)c1ccc([N+](=O)[O-])cc1,inactive,–
